Experimental data as given in the supplement of paper PMC10849652.
Targets with a hit are over-represented here; the source holds about 7,900 in all. About 0.6% of all pairs of compound and target were hits. A number with no mark means an inactive call.

What follows are targets tested with c1cn2cc(-c3ccc4cn[nH]c4c3)nc(Nc3ccc(N4CCOCC4)cc3)c2n1 [entospletinib] (assay: log2 fold change, soluble protein after heating vs DMSO (PISA); higher = thermal stabilisation; K562 cells, 10 uM, 30 min; active = over 0.2 and 3.5 SD of the protein, either way, in both replicates (recomputed)).
How it was run: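 K562 cells (2×10^6 cells/mL) were treated with 10 μM compound for 30 min, and aliquots were heated for 3 min over 48°C-58°C. Pooled aliquots were extracted in PBS with 0.5% NP-40 at 4°C, and the supernatant after 21,000xg for 90 min was measured by TMTpro 16plex LC-MS/MS with channel sums equalised. Reported thermal stability, relative to control samples and from duplicates, is a log2 fold change.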

Chain of UniProt Q9NSI8 (Q9NSI8 whole entry, looked up): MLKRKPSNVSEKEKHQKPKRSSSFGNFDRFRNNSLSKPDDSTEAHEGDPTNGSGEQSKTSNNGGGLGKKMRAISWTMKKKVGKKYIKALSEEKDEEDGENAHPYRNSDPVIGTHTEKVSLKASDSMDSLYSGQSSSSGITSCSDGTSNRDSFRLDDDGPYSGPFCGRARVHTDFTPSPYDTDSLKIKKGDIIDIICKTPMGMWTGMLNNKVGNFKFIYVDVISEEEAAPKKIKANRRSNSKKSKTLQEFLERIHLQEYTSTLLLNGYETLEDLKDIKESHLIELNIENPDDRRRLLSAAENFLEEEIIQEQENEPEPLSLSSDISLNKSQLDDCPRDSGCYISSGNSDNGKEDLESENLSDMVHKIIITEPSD
Chain of UniProt P54136 (P54136 whole entry, looked up): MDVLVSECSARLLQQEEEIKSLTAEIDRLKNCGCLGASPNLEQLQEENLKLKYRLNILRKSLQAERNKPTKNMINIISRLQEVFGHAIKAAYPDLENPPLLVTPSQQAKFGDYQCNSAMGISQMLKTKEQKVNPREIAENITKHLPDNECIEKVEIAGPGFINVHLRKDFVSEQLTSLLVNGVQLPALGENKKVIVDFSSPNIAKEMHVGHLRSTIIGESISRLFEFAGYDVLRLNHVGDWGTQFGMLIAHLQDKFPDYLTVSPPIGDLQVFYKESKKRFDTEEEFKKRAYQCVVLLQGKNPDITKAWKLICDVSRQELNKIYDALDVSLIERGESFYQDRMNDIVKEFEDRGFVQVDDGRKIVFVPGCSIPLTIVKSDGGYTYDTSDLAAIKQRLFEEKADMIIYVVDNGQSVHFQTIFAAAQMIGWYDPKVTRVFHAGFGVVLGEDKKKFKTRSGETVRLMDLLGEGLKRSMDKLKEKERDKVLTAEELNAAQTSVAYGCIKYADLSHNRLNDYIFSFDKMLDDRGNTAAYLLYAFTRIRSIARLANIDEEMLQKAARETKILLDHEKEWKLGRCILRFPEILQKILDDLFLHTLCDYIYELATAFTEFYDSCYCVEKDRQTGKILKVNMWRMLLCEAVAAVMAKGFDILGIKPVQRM
Chain of UniProt Q5JTH9 (Q5JTH9 whole entry, looked up): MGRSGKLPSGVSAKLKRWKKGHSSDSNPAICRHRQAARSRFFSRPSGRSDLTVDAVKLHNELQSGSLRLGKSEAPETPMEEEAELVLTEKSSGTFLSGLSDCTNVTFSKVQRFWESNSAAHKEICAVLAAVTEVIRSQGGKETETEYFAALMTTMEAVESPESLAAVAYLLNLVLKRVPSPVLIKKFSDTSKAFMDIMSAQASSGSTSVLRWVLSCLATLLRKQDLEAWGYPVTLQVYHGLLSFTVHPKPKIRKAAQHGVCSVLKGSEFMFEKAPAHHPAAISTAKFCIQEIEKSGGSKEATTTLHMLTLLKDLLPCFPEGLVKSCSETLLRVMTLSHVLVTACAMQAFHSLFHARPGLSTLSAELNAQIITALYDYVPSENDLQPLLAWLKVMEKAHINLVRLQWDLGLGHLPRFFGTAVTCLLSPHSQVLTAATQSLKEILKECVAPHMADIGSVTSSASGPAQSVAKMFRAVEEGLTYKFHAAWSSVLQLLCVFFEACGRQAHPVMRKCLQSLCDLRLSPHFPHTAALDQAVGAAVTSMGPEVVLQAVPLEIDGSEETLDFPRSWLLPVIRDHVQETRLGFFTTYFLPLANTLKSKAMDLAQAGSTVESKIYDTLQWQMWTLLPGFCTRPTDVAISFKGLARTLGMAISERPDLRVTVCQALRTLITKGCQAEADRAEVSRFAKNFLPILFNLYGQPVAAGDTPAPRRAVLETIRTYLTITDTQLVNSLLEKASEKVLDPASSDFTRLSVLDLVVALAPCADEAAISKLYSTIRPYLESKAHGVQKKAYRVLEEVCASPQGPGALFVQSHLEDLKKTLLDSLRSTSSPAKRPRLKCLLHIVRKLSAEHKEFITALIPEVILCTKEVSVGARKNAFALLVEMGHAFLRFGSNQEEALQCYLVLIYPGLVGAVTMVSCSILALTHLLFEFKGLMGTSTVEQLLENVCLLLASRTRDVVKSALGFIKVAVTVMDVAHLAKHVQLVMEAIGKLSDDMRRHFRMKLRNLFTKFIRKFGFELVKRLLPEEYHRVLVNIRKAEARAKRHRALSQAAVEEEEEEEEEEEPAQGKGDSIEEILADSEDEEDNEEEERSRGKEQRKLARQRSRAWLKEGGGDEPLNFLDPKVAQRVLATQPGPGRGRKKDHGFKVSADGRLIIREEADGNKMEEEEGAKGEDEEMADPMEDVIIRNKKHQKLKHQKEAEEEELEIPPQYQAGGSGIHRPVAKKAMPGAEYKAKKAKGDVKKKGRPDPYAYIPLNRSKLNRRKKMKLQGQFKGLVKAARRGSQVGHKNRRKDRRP
Chain of UniProt Q7L4I2 (Q7L4I2 whole entry, looked up): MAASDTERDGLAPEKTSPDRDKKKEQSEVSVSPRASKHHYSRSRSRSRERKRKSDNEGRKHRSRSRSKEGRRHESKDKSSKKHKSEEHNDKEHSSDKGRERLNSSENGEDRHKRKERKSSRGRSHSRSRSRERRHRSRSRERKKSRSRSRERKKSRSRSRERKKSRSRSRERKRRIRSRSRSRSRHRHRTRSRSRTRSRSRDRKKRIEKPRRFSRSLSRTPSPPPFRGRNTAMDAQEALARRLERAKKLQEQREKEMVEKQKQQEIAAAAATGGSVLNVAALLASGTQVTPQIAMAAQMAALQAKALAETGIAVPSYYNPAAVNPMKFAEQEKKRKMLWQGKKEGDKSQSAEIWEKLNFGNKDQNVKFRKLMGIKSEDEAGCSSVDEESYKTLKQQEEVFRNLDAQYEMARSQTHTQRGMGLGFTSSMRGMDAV
Chain of UniProt Q9UKL0 (Q9UKL0 whole entry, looked up): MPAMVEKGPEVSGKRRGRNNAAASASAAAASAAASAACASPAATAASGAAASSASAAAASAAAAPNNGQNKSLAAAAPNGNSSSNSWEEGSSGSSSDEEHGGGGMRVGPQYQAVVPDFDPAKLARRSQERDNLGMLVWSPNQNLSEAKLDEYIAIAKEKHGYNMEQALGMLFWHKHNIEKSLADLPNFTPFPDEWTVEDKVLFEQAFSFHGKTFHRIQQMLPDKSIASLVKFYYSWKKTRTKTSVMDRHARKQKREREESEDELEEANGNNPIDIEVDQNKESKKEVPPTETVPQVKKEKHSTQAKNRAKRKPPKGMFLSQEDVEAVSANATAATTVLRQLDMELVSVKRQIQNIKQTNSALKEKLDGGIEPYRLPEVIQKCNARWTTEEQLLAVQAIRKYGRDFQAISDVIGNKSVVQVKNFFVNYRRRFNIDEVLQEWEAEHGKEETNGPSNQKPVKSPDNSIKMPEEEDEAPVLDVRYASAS
Chain of UniProt Q8NBX0 (Q8NBX0 whole entry, looked up): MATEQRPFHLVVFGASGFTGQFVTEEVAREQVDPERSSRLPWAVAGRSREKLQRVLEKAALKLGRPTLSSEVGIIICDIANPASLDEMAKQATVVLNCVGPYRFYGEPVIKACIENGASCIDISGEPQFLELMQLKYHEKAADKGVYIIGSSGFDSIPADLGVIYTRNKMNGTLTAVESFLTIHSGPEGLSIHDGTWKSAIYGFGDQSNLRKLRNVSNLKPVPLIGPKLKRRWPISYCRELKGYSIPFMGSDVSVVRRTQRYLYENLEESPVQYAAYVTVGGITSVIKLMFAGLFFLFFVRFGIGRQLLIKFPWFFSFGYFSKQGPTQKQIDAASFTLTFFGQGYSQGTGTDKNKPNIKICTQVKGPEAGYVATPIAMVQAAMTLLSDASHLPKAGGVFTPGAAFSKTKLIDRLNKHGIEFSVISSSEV
Chain of UniProt Q9BWF3 (Q9BWF3 whole entry, looked up): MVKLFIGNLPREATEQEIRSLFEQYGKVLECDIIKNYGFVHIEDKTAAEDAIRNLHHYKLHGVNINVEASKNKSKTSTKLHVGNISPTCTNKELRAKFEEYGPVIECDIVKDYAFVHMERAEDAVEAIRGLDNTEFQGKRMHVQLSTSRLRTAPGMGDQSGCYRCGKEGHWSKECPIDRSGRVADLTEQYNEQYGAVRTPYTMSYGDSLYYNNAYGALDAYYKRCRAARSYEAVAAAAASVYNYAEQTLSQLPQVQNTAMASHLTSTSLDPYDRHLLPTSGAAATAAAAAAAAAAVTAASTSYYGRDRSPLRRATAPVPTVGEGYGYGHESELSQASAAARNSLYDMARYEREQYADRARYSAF
Chain of UniProt A1X283 (A1X283 whole entry, looked up): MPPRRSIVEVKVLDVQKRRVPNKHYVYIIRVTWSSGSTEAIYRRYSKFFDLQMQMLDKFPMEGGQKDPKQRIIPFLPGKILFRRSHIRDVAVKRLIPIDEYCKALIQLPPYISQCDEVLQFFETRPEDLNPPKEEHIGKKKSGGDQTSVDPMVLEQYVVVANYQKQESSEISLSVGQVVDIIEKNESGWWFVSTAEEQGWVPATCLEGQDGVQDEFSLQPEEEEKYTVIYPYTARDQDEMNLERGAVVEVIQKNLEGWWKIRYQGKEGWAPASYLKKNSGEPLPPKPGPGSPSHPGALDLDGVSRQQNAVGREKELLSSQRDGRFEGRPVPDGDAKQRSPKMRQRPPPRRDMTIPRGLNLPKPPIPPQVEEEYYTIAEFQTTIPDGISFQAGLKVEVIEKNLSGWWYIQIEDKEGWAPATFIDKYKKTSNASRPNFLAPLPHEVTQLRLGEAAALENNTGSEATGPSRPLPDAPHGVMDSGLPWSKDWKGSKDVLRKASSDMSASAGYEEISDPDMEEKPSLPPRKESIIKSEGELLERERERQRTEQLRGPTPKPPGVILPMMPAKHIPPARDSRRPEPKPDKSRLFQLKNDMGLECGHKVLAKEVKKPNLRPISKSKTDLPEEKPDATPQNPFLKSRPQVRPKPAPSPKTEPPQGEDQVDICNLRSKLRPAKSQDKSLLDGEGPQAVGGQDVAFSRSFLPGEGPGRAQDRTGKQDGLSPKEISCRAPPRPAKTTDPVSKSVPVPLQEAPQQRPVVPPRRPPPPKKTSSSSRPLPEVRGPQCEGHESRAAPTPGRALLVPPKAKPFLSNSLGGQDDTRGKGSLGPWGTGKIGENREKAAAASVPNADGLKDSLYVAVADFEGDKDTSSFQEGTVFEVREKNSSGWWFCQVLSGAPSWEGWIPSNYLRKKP

SENP6 (UniProt Q9GZR1) and RRP12 (UniProt Q5JTH9) are within 0.2 log units of each other in log2 fold change: -0.005 for the first, -0.132 for the second.

RCOR1 (UniProt Q9UKL0) and SAMSN1 isoform 3 (UniProt Q9NSI8) are within 0.2 log units of each other in log2 fold change: 0.002 for the first, -0.058 for the second.

RSRC1 (UniProt Q96IZ7) and RBM8A (UniProt Q9Y5S9) are within 0.2 log units of each other in log2 fold change: 0.076 for the first, 0.061 for the second.

RSRC2 (UniProt Q7L4I2) and RARS (UniProt P54136) are within 0.2 log units of each other in log2 fold change: 0.019 for the first, 0.165 for the second.

RAB3IL1 (UniProt E9PK89) and SH3PXD2B (UniProt A1X283) are within 0.2 log units of each other in log2 fold change: -0.039 for the first, -0.131 for the second.

SCCPDH (UniProt Q8NBX0) and RPS21 (UniProt P63220) are within 0.2 log units of each other in log2 fold change: 0.076 for the first, -0.016 for the second.

RAC3 (UniProt P60763) and RBM4 (UniProt Q9BWF3) are within 0.2 log units of each other in log2 fold change: 0.071 for the first, 0.077 for the second.
